Results reported in paper PMC5540273 (PLoS ONE, 2017).

What was measured:
Conditions in all cases: concentration: 1 μM, replicates: in singlicate; n = 1
RIPK5 = system: RIPK5
ROCK1 = system: ROCK1
ROCK2 = system: ROCK2
ROS1 = system: ROS1
[1] = system: RPS6KA4(Kin.Dom.1-N-terminal)
[2] = system: RPS6KA4(Kin.Dom.2-C-terminal)
[3] = system: RPS6KA5(Kin.Dom.1-N-terminal)
[4] = system: RPS6KA5(Kin.Dom.2-C-terminal)
[5] = system: T1, RSK1(Kin.Dom.1-N-terminal)
T1 construct: gene RPS6KA1

[6] = system: T2, RSK1(Kin.Dom.2-C-terminal)
T2 construct: gene RPS6KA1

[7] = system: T3, RSK2(Kin.Dom.1-N-terminal)
T3 construct: gene RPS6KA3

[8] = system: T4, RSK2(Kin.Dom.2-C-terminal)
T4 construct: gene RPS6KA3

[9] = system: T5, RSK3(Kin.Dom.1-N-terminal)
T5 construct: gene RPS6KA2

[10] = system: T6, RSK3(Kin.Dom.2-C-terminal)
T6 construct: gene RPS6KA2

[11] = system: T7, RSK4(Kin.Dom.1-N-terminal)
T7 construct: gene RPS6KA6

[12] = system: T8, RSK4(Kin.Dom.2-C-terminal)
T8 construct: gene RPS6KA6

S6K1 = system: S6K1
SBK1 = system: SBK1
SGK2 = system: SGK2
SGK3 = system: SGK3
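Note: KINOMEscan kinase panel screen.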

SMILES | %Inh (RIPK5) [%] | %Inh (ROCK1) [%] | %Inh (ROCK2) [%] | %Inh (ROS1) [%] | %Inh [1] [%] | %Inh [2] [%] | %Inh [3] [%] | %Inh [4] [%] | %Inh [5] [%] | %Inh [6] [%] | %Inh [7] [%] | %Inh [8] [%] | %Inh [9] [%] | %Inh [10] [%] | %Inh [11] [%] | %Inh [12] [%] | %Inh (S6K1) [%] | %Inh (SBK1) [%] | %Inh (SGK2) [%] | %Inh (SGK3) [%]
CN1c2ccc(CNc3ccc(F)cc3)cc2-c2c(cnn2C)S1(=O)=O | 4 | 0 | 0 | 4 | 0 | 0 | 0 | 0 | 0 | 14 | 23 | 41 | 3 | 8 | 5 | 0 | 0 | 0 | 100 | 0
Cc1cccc(-c2nc(Nc3ccc4ncsc4c3)c3ccccc3n2)n1 [GW867588] | 24 | 45 | 13 | 17 | 30 | 0 | 0 | 8 | 0 | 16 | 8 | 0 | 0 | 9 | 6 | 8 | 0 | 19 | 0 | 0
COc1cc(Nc2nccc(N3CCC(NC(=O)c4cccc(NC(C)=O)c4)C3)n2)cc(OC)c1OC (centres unmarked) [GSK1379754] | 0 | 32 | 49 | 44 | 23 | 0 | 11 | 0 | 58 | 0 | 3 | 22 | 26 | 0 | 1 | 0 | 10 | 9 | 0 | 0
O=C(NCCCN1CCOCC1)c1cccc(Nc2nccc(Nc3ccc(Oc4ccccc4)cc3)n2)c1 [GW663929] | 7 | 0 | 27 | 25 | 0 | 0 | 0 | 32 | 18 | 20 | 0 | 11 | 7 | 10 | 0 | 20 | 0 | 1 | 12 | 19
O=c1cc(N2CCOCC2)nc2n(Cc3cccc(F)c3)ccn12 [GSK2297430] | 0 | 0 | 27 | 24 | 19 | 0 | 26 | 0 | 0 | 0 | 0 | 0 | 14 | 0 | 0 | 6 | 0 | 6 | 0 | 0
CC(=O)Nc1ccc(COc2ccc(Nc3ccnc4cc(-c5ccccn5)ccc34)cc2)cc1.Cl [GW440148] | 0 | 14 | 7 | 0 | 0 | 0 | 1 | 20 | 7 | 33 | 0 | 6 | 3 | 11 | 0 | 26 | 0 | 0 | 0 | 8
O=C1Cc2cc(Nc3nc(NCc4cccc(S(=O)(=O)C(F)(F)F)c4)ncc3C(F)(F)F)ccc2N1 | 4 | 6 | 13 | 3 | 11 | 24 | 0 | 0 | 41 | 0 | 37 | 15 | 8 | 0 | 35 | 0 | 0 | 0 | 2 | 33
